Source: PubChem
The list is not random: actives were taken first. Their share in the collection is about 12%.
HP1b binding inh: inhibitors of HP1-beta chromodomain binding to methylated histone tails | P83916 | AlphaScreen HP1-beta / biotin-H3K9me3 peptide binding | Potency, µM (doses to about 114 µM), without a hit: at the top dose activity change, negative = inhibition, most hits filed as inhibitors | 0.56% of 390,000 active; further: potency means the concentration at half of the fitted maximal effect; nearly all actives have a fitted effect of over 70% in size
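AlphaScreen: HP1-beta (50 nM) preformed 30 min with biotin-H3(1-18)K9me3 peptide (50 nM) in PBS pH 7.4, 0.01% Tween-20. Compound added for 30 min at RT, then streptavidin donor/nickel chelate acceptor beads (10 ug/mL) for 30 min.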
G9a inh: blocks human histone lysine methyltransferase G9a; Q96KQ7; G9a H3K9 monomethylation, AlphaScreen, 2 h; Potency, µM (titrated, usually from 102 µM), without a hit: at the top dose activity, negative = inhibition, hits mostly inhibitors; 8.8% of 350,000 active; further: potency means the concentration at half of the fitted maximal effect; on the % scale 0 is the no-effect control and ±100 the full control effect; nearly all actives have a fitted effect of over 75% in size
Target sequence (Q96KQ7 913-1193 limits assumed): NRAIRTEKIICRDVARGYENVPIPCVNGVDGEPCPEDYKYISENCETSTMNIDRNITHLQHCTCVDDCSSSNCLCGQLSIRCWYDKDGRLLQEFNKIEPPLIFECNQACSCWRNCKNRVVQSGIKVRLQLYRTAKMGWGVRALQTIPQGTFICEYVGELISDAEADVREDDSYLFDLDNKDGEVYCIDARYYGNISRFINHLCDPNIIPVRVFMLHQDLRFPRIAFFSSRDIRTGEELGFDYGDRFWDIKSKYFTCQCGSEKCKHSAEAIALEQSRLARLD
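Enzyme 20 nM + cpd, 15 min RT; add b-H3K9 pep 500 nM / SAM 20 uM; 2 h RT; anti-H3K9me1 Ab 0.5 ug/mL + SA donor / anti-rabbit acceptor beads 20 ug/mL each, 10 min; AlphaScreen read.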
PI5P4K alpha inh: PI5P4K alpha (human) kinase inhibition. P48426. max response, %. 1.2% of 330,000 active. PI5P4Kalpha enzyme, ADP-Glo luminescence, 60 min; active compounds read low; active means max response of -50% or lower; inconclusive means between -30% and -50%; inactive means -30% or higher; further: value at the top dose of about 77 µM; on the % scale 0 is the no-effect control and ±100 the full control effect
Target sequence (P48426 whole entry, looked up): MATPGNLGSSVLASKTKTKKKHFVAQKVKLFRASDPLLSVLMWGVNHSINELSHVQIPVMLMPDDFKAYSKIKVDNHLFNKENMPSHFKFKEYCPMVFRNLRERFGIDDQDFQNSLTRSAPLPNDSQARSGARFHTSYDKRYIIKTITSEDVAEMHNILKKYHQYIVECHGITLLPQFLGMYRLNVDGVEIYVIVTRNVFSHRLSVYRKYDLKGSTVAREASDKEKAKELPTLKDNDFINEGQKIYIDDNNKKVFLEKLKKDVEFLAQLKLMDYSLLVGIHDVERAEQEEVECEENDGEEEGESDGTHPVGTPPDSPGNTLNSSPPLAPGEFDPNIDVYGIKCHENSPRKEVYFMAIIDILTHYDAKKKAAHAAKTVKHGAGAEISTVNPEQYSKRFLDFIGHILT
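qHTS, 1536-well: enzyme/substrate mix, compound by pin tool, 5 microM ATP final; RT 60 min; ADP-Glo reagents 1 (45 min) then 2 (30 min); luminescence.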
JMJD2A Tudor: inhibitors of human JMJD2A Tudor domain; O75164; AlphaScreen JMJD2A-Tudor / H3K4me3 peptide binding; Potency, µM (titrated, usually from 114 µM), without a hit: at the top dose activity change, negative = inhibition, most hits filed as inhibitors; 4.4% of 390,000 active; further: potency means the concentration at half of the fitted maximal effect; on the % scale 0 is the no-effect control and ±100 the full control effect; nearly all actives have a fitted effect of over 50% in size
PLK1 PBD inh: PLK1 (human) polo-box domain binding inhibition | P53350 | Potency, µM, for inactives: max response, negative = inhibition, hits mostly inhibitors | Plk1 PBD binding of FITC phosphopeptide, fluorescence polarization | 2.8% of 360,000 active | AID 720504; further: potency means the concentration at half of the fitted maximal effect; series mostly up to about 57 µM; on the % scale 0 is the no-effect control and ±100 the full control effect; nearly all actives have a fitted effect of over 65% in size
BAZ2B inh: blocks human BAZ2B; Potency, µM (top dose mostly 114 µM), for inactives: at the highest dose activity change, negative = inhibition, actives largely listed as inhibitors; AlphaScreen BAZ2B-H3K14Ac peptide displacement; AID 504333; Q9UIF8; 4.4% of 360,000 active; further: potency means the concentration at half of the fitted maximal effect; on the % scale 0 is the no-effect control and ±100 the full control effect; nearly all actives have a fitted effect of over 60% in size
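Inhibition is scored as reduced AlphaScreen emission. The BAZ2B/b-H3(5-23)K14Ac complex (50 nM each) in PBS pH 7.4, 0.01% Tween-20 meets compound (up to 110 uM) for 30 min at RT before bead addition.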
* marks the source's active call; other numbers are inactive results; [ ] = dose if it differs, or a comment. Unless noted, the call rests on the fitted dose curve; in most records, active means well fitted curve in the direction sought with a large enough effect; inconclusive means small, poorly fitted or top-dose-only effect, or another doubt; inactive means no such curve, though single readings can be large; an effect the other way counts as inactive or inconclusive.

How did O=C1C(NS(=O)(=O)c2cccs2)=C(N2CCN(c3ccccc3)CC2)C(=O)c2ccccc21 do in these assays?
HP1b binding inh: inconclusive; G9a inh: 3.2µM*; PI5P4K alpha inh: 5; JMJD2A Tudor: 28µM*; PLK1 PBD inh: -3%; BAZ2B inh: 5.6µM*

What do the screens show for `CCN(CC)c1ccc(NS(=O)(=O)c2cc(-c3onc(C)c3C)ccc2OC)c(C)c1`?
HP1b binding inh: -10%; G9a inh: 8.9µM*; JMJD2A Tudor: inconclusive; BAZ2B inh: -16%

What do the screens show for `COc1cccc(-c2sc3ccc(OC)cc3c2-c2ccc(C(N)=O)cc2)c1`?
HP1b binding inh: 19%; G9a inh: 0%[0.501 µM]; PI5P4K alpha inh: 2; JMJD2A Tudor: -17%; PLK1 PBD inh: -12%; BAZ2B inh: 3%

What do the screens show for `COC(=O)CNC(=O)C(Cc1c[nH]c2ccccc12)NC(=O)Oc1ccccc1` (configuration not stated)?
HP1b binding inh: 14%; PI5P4K alpha inh: 5; JMJD2A Tudor: 2%; PLK1 PBD inh: -5%; BAZ2B inh: 0.71µM*

What do the screens show for `COc1ccc(C(=O)N2N=C(c3ccc(NS(C)(=O)=O)cc3)CC2c2cccs2)cc1` (configuration not stated)?
HP1b binding inh: -4%; G9a inh: -9%; PI5P4K alpha inh: -5; JMJD2A Tudor: -25%; PLK1 PBD inh: -5%; BAZ2B inh: -14%

What do the screens show for `O=c1[nH]c(/C=C/c2ccc3c(c2)OCO3)c([N+](=O)[O-])c(=O)[nH]1`?
G9a inh: inconclusive; BAZ2B inh: -4%

Results for O=C1C=C(N2CCN(c3ccccn3)CC2)C(=O)c2c(O)ccc(O)c21 ?
HP1b binding inh: inconclusive; PI5P4K alpha inh: -15; JMJD2A Tudor: 32µM*; PLK1 PBD inh: -17%

Results for CCOc1cc(CNc2ccc3cn[nH]c3c2)ccc1OC ?
HP1b binding inh: 6%; G9a inh: 28µM*; PI5P4K alpha inh: -16; JMJD2A Tudor: inconclusive; PLK1 PBD inh: -23%; BAZ2B inh: inconclusive

What do the screens show for `Cn1nnnc1N=N/C(=N/Nc1ccccc1)c1ccccc1`?
HP1b binding inh: 28µM*; PI5P4K alpha inh: -1; JMJD2A Tudor: 1.6µM*; PLK1 PBD inh: 1%; BAZ2B inh: 1.3µM*

How did O=C(Nc1nnc(-c2ccncc2)o1)C1CCCCC1 do in these assays?
HP1b binding inh: 34%; G9a inh: inconclusive; PI5P4K alpha inh: -9; JMJD2A Tudor: 20µM*; PLK1 PBD inh: 2%; BAZ2B inh: 50µM*

Results for CCOc1cc(/C=C/c2cc(C(=O)O)c3ccccc3n2)ccc1O ?
HP1b binding inh: 17%; G9a inh: -4%[59 µM]; PI5P4K alpha inh: -10; JMJD2A Tudor: inconclusive; PLK1 PBD inh: -1%; BAZ2B inh: 3%

How did O=C(Nc1ccc(S(=O)(=O)Nc2nccs2)cc1)c1ccc(=O)[nH]c1 do in these assays?
HP1b binding inh: -13%; PI5P4K alpha inh: inconclusive; JMJD2A Tudor: inconclusive; PLK1 PBD inh: inconclusive; BAZ2B inh: 50µM*

What do the screens show for `O=S(=O)(Nc1nc2n(n1)C(c1ccccc1)C=C(c1ccc(Cl)cc1)N2)c1ccccc1` (configuration not stated)?
HP1b binding inh: 55%; G9a inh: inconclusive; JMJD2A Tudor: -5%; BAZ2B inh: 79µM*

How did CCC(CO)Oc1cc(NCc2ccc(F)cc2)c2ncn(C(C)C)c2c1 (configuration not stated) do in these assays?
HP1b binding inh: inconclusive; PI5P4K alpha inh: -4; JMJD2A Tudor: 56µM*; PLK1 PBD inh: 0%

How did CCC(C(=O)Nc1nnc2n1CCS2)c1ccccc1 (configuration not stated) do in these assays?
HP1b binding inh: 16%[57 µM]; G9a inh: -47%[59 µM]; JMJD2A Tudor: -24%; BAZ2B inh: -37%

Results for C=C1C(=O)C23C(O)C1CCC2C12CCCC(C)(COC(C)=O)C1C(O)C3(O)OC2 (configuration not stated) ?
HP1b binding inh: -5%; PI5P4K alpha inh: -8; JMJD2A Tudor: inconclusive; PLK1 PBD inh: 15µM*

Results for COc1ccccc1OCC(=O)N(Cc1ccc(N(C)C)cc1)CC1CCCO1 (configuration not stated) ?
HP1b binding inh: 9%; G9a inh: inconclusive; JMJD2A Tudor: inconclusive; BAZ2B inh: inconclusive

How did COc1ccc(S(=O)(=O)N2CCOCC2)cc1NC(=O)c1ccncc1 do in these assays?
HP1b binding inh: 48%; G9a inh: 7%[12.7 µM]; PI5P4K alpha inh: 1; JMJD2A Tudor: 2%; PLK1 PBD inh: 3%; BAZ2B inh: -2%

How did O=C(O)c1ccccc1NC(c1ccccc1)c1ccc2cccnc2c1O (configuration not stated) do in these assays?
HP1b binding inh: 25µM*; PI5P4K alpha inh: -57*; JMJD2A Tudor: 28µM*; PLK1 PBD inh: 0.6µM*

Results for Cc1cccc(OCc2nnc(SCCC(=O)O)n2-c2ccccc2)c1 ?
HP1b binding inh: 40%; G9a inh: -47%[0.501 µM]; PI5P4K alpha inh: 0; JMJD2A Tudor: -5%; PLK1 PBD inh: -9%; BAZ2B inh: 79µM*

Results for CN1CCN(c2ccc(NC(=O)CSc3nnnn3-c3ccccc3F)cc2)CC1 ?
HP1b binding inh: 3%; G9a inh: 79µM*; PI5P4K alpha inh: 1; JMJD2A Tudor: -30%; PLK1 PBD inh: -2%; BAZ2B inh: -21%[57.1 µM]

What do the screens show for `CCn1ccc2cc(S(=O)(=O)N3CCC(C(=O)NCc4cccc(C)c4)CC3)ccc21`?
HP1b binding inh: 15%[57 µM]; G9a inh: 3%[59 µM]; JMJD2A Tudor: -16%; BAZ2B inh: -6%

Results for O=C(O)CCC(=O)N1N=C(c2cccs2)CC1c1cn(-c2ccccc2)nc1-c1ccccc1 (configuration not stated) ?
HP1b binding inh: 30%; G9a inh: 14%; PI5P4K alpha inh: 1; JMJD2A Tudor: -25%; PLK1 PBD inh: -8%; BAZ2B inh: inconclusive

How did CCc1ccc(NC(=O)c2nc(S(=O)(=O)Cc3ccccc3)ncc2Cl)cc1 do in these assays?
G9a inh: inconclusive; BAZ2B inh: -26%

Results for COc1ccc(CC(=O)NCC2CCCN(Cc3ccc(F)c(OC)c3)C2)cc1 (configuration not stated) ?
HP1b binding inh: 18%; G9a inh: 60%; PI5P4K alpha inh: 0; JMJD2A Tudor: -5%; PLK1 PBD inh: -15%; BAZ2B inh: -3%

What do the screens show for `NC(=O)C1CCN(C(=O)CCNS(=O)(=O)c2ccccc2F)CC1`?
HP1b binding inh: 28%; G9a inh: 1%[12.7 µM]; PI5P4K alpha inh: 1; JMJD2A Tudor: 0%; PLK1 PBD inh: -13%; BAZ2B inh: -4%

How did COCCCNC(=S)N/N=C/c1ccc(O)cc1 do in these assays?
HP1b binding inh: 42%; G9a inh: 7%; PI5P4K alpha inh: 0; JMJD2A Tudor: -16%; PLK1 PBD inh: -6%; BAZ2B inh: -18%
